We go through 51 compounds from ChEMBL document CHEMBL3988442, “University of Dundee, Small-Polar-MMV Screening Library” (2021).

Experiment [1] has as its target T1, Aspartate--tRNA(Asp/Asn) ligase (Mycobacterium tuberculosis (strain ATCC 25618 / H37Rv)) (UniProt P9WFW3). Note: in the data most compounds retested in dose-response had high values.
T1 sequence (whole entry): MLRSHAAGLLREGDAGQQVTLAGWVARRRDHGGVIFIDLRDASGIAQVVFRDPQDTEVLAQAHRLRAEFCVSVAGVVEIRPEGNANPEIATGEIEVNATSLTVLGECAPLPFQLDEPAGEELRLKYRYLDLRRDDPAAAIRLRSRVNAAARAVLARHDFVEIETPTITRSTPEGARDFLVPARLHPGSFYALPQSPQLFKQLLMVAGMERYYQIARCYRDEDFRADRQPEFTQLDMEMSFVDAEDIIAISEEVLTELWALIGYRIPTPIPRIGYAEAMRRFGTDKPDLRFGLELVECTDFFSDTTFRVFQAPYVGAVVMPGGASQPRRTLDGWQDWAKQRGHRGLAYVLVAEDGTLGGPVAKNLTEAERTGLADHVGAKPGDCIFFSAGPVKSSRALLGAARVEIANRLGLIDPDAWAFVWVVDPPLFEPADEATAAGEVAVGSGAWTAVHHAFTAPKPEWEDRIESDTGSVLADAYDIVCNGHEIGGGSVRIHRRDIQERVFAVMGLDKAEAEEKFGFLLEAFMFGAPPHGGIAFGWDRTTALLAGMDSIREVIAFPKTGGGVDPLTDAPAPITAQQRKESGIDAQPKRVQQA
The experiment can be described thus: Assay for Asp RNA synthetase-1 from Mycobacterium tuberculosis. Format: functional. Also on record: scale not given: direction of the effect not stated beside the values. Particulars: 30 µM.

For experiment [2], the target named is Shiga toxin 2 (Escherichia coli O157:H7) (UniProt P09385+P09386). As to the kind of experiment: E. coli 0.157:H7 Shiga Toxin SOP - stx2 screening assay. Format: functional. Further details: scale not given: direction of the effect not stated beside the values. As to conditions: 30 µM.

On to `O=S(=O)(N1CCCC1)N1CCCCC1CCc1ccccc1` (configuration not stated), for which the Percent Effect was 1.42% in experiment [1] and 10.8% in experiment [2].

In the case of `Cc1ncc(C)c(N2CCCC(CO)(Cc3cccc(Cl)c3)C2)n1` (configuration not stated), the Percent Effect in experiment [1] is 2.71%; in experiment [2], -21.4%.

Regarding `Cc1cc(C)n(CC2CCCN2C(=O)c2c[nH]c3ncccc23)n1` (configuration not stated), the Percent Effect in experiment [1] is -1.92%; in experiment [2], 26.8%.

As for `Cn1ccnc1CN1CCC2(COCCN(Cc3ccsc3)C2)C1` (configuration not stated), the figures for the Percent Effect in experiment [1] and in experiment [2] were -5.11% and -19.8%, respectively.

Take `COc1ccc(CN2CCN(C(C)c3nc(C4CC4)no3)CC2)cc1` (configuration not stated): the Percent Effect in experiment [1] was -3.61%; in experiment [2], 0.241%.

On to `CNC(=O)c1ccc(CN2CCC(N(C)Cc3noc(C)n3)C2)cc1` (configuration not stated), for which the Percent Effect was -0.577% in experiment [1] and 7.96% in experiment [2].

Regarding `Cc1cnccc1CN1C[C@@H](O)[C@H](Oc2cccc(F)c2)C1`, the values for the Percent Effect in experiment [1] and in experiment [2] were -1.59% and -1.74%, respectively.

For `C1CC(CN2CCOCC3(CCN(C4CCOCC4)C3)C2)CCO1` (configuration not stated), the Percent Effect in experiment [1] was 3.19%; in experiment [2], -4.37%.

Regarding `NC[C@H]1CC[C@H](C(NC(=O)c2cccc(F)c2)c2ccccn2)CC1` (some centres not stated), the figures for the Percent Effect in experiment [1] and in experiment [2] were -0.28% and -71.9%, respectively.

Take `CC1c2ncc(Cn3cncn3)n2CCN1C1CCOCC1` (configuration not stated): the figures for the Percent Effect in experiment [1] and in experiment [2] were 2.5% and -1.95%, respectively.

As for `CS(=O)(=O)c1ccc(CNC(=O)N2CCC(C(N)=O)C2)cc1` (configuration not stated), the Percent Effect is -1.49% in experiment [1] and -11.7% in experiment [2].

As to `Cc1nccnc1CN1CCC2(CCCN(C3CCOCC3)C2=O)C1` (configuration not stated), the values for the Percent Effect in experiment [1] and in experiment [2] were 2.6% and -28.8%, respectively.

Turning to `CS(=O)(=O)NCCCN1CCCC1Cc1ccccc1` (configuration not stated), the Percent Effect was -3.08% in experiment [1] and -0.572% in experiment [2].

For the compound `Cc1ccc(CN2CC[C@H]3OCC[C@@H](C(=O)NC4CC4)[C@@H]3C2)o1`, the figures for the Percent Effect in experiment [1] and in experiment [2] were 4.6% and -6.37%, respectively.

On to `Cc1cc2cc(C(=O)N3CC[C@H](O)[C@]4(CCCO4)C3)ccc2o1`, for which the Percent Effect in experiment [1] was 1.13%; in experiment [2] it was -10.1%.

As to `CCOc1cc(C(=O)N2CCCC(c3noc(C)n3)C2)ccn1` (configuration not stated), the Percent Effect is 0.253% in experiment [1] and 28.1% in experiment [2].

Regarding `CC(C)c1ncc(S(C)(=O)=O)c(C2CCCNC2)n1` (configuration not stated), the Percent Effect was -1.91% in experiment [1] and 10.4% in experiment [2].

`CCOc1ccc(CN2CCN(C(=O)c3ccc(C)n3C)CC2)cc1`: the Percent Effect in experiment [1] is 2.42%; in experiment [2], 8.86%.

On to `CCn1c(C)nnc1CN(C)C1CCN(CCn2cccn2)C1` (configuration not stated), for which the figures for the Percent Effect in experiment [1] and in experiment [2] were 1.41% and 12.1%, respectively.

As to `Cc1nc(CN2CCCC(CCc3c(F)cccc3F)C2)c[nH]1` (configuration not stated), the Percent Effect is -1.36% in experiment [1] and -14.3% in experiment [2].

On to `Cc1ccc(C(=O)N2CCSCC2)cc1NC(=O)NCCO`, for which the Percent Effect amounted to 0.137% in experiment [1] and 5.64% in experiment [2].

As for `CN(C)C(=O)c1nc2c(s1)CCN(C(=O)c1ccc(Cl)cc1)CC2`, the Percent Effect was 2.36% in experiment [1] and -16.7% in experiment [2].

As to `O=C(CCc1ccsc1)N1CCC(Cc2ccc(CO)cc2)C1` (configuration not stated), the Percent Effect is 0.501% in experiment [1] and -19.1% in experiment [2].

Consider `Cc1c(F)cc(C(=O)O)cc1S(=O)(=O)Nc1ccc2c(c1)OCCO2`, for which the Percent Effect in experiment [1] came out at 2.32%; in experiment [2], 10.9%.

Turning to `Cc1cc(-c2cnc(NC3CC3)nc2-c2ccc(C)o2)on1`, the Percent Effect was -2.52% in experiment [1] and 0.454% in experiment [2].

As to `CC(C)n1[nH]c(=O)c2c1NC(=O)CC2c1ccc2ncccc2c1` (configuration not stated), the Percent Effect in experiment [1] is -3.5%; in experiment [2], -15.3%.

On to `Cc1noc(C)c1CN(C)CC1CCCN1c1cccnn1` (configuration not stated), for which the values for the Percent Effect in experiment [1] and in experiment [2] were -1.56% and 14.9%, respectively.

`c1ccc(-c2cnc(CN3CCn4c(nnc4C4CC4)C3)o2)cc1`: the Percent Effect in experiment [1] amounted to 0.278%; in experiment [2], 23.8%.

For the compound `CCNC(c1ccc(OC)cc1)c1cccnc1` (configuration not stated), the Percent Effect in experiment [1] amounted to 1.53%; in experiment [2], 1.33%.

`COc1cnc(C2(O)CCN(C(=O)c3cccnc3)CC2)c(OC)n1`: the values for the Percent Effect in experiment [1] and in experiment [2] were 0.313% and 17.2%, respectively.

`CC(C)N1CCOCC2(CN(Cc3ccco3)CCO2)C1` (configuration not stated): the Percent Effect in experiment [1] is 1.82%; in experiment [2], 5.04%.

In the case of `CC(C)(C)c1nc(CN2CCCC2CCc2ccccc2)no1` (configuration not stated), the values for the Percent Effect in experiment [1] and in experiment [2] were 2.52% and 14.9%, respectively.

As to `Cc1nc(CN(C)C2CCN(CC3CCCCC3)C2)no1` (configuration not stated), the Percent Effect in experiment [1] is -2.62%; in experiment [2], -9.5%.

In the case of `CCCc1nc(CN2CCN(CC(O)c3ccccc3)CC2)no1` (configuration not stated), the Percent Effect was -4% in experiment [1] and -3.05% in experiment [2].

In the case of `Cc1noc(C)c1CN1CC[C@H]2OCC[C@@H](C(=O)N3CCCO3)[C@@H]2C1`, the results for the Percent Effect in experiment [1] and in experiment [2] were -1.14% and -15.4%, respectively.

In the case of `CCn1nc(C)c(CCNC(=O)C2CCCN(CC(N)=O)C2)c1C` (configuration not stated), the Percent Effect in experiment [1] was -2.59%; in experiment [2], 7.92%.

Consider `CC(C)N(C)CC(=O)N1CCCC(c2ccc(C(=O)O)cc2)C1` (configuration not stated), for which the Percent Effect in experiment [1] is -4.14%; in experiment [2], 18.4%.

As to `CC1CN(C(=O)CN(Cc2ccccc2Br)C2CC2)CCO1` (configuration not stated), the Percent Effect was 2.59% in experiment [1] and 29.2% in experiment [2].

Turning to `Cc1nccc(CNC(=O)NCCOc2ccc(F)c(F)c2)n1`, the Percent Effect in experiment [1] was -2.26%; in experiment [2], -21%.

`CCn1cnnc1C1CCN(C(=O)c2cnc3ccccc3n2)CC1`: the Percent Effect in experiment [1] is -1.17%; in experiment [2] it was -10.9%.

Regarding `CCn1cnnc1CNC(=O)N1CCCN(C(C)=O)CC1`, the Percent Effect in experiment [1] was -0.98%; in experiment [2], 25.6%.

As to `Cc1ccc(CNC2CCCc3c2cnn3C)s1` (configuration not stated), the Percent Effect in experiment [1] is -2.88%; in experiment [2], 1.56%.

With `CCN1C(=O)CCCC12CCCN(C(=O)c1cnccn1)C2` (configuration not stated), the Percent Effect is 0.865% in experiment [1] and -10.9% in experiment [2].

For `O=C(NCC1CC1)[C@H]1C[C@H]2OCC[C@H]2N(Cc2ccsc2)C1`, the Percent Effect was found to be 4.96% in experiment [1] and 13.4% in experiment [2].

For `Cc1ccc(N2CCCC(NCc3cccc4c3OCCO4)C2)nn1` (configuration not stated), the Percent Effect in experiment [1] was found to be 4.13%; in experiment [2] it was 19%.

On to `O=C(Cc1cccc(F)c1)NCCNCc1ccc2c(c1)CCO2`, for which the values for the Percent Effect in experiment [1] and in experiment [2] were -0.182% and -76.4%, respectively.

In the case of `CC(NC(=O)NCCCn1ccnc1)c1ccc2c(c1)OCCCO2` (configuration not stated), the Percent Effect in experiment [1] is 1.46%; in experiment [2], 20.4%.

As for `Cc1ncsc1CCC(=O)N1CCCC[C@H](N(C)C)C1`, the Percent Effect in experiment [1] was -3.74%; in experiment [2], 3.62%.

For `Cc1nc(CN2CCN(C(=O)c3sccc3C3CC3)CC2)cs1`, the Percent Effect in experiment [1] is -4.27%; in experiment [2], 13.6%.

Take `COCCCC1(CO)CCCN(CCS(C)(=O)=O)C1` (configuration not stated): the Percent Effect in experiment [1] was 4.17%; in experiment [2], 0.747%.

Turning to `O=C(COCc1ccccc1)N1CCCC(n2cncn2)C1` (configuration not stated), the Percent Effect in experiment [1] was -3.66%; in experiment [2] it was 22.6%.
